# Results filed as inconclusive are left out. Entries that show only a call come without a potency. Values without a mark were called inactive. Calls of active or inactive are those of the source. The call rests on the fitted dose curve.
# Target: Acetylcholinesterase (Homo sapiens) (UniProt P22303)
# Assay: Acetylcholinesterase (AChE) small molecule antagonists: colormetric cell-based qHTS assay (AID 1347395); further: nearly all actives have a fitted effect of over 30% in size
# Conditions: SH-SY5Y cells AChE activity, colorimetric (Ellman); series mostly up to 115 µM
# How it was run: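 SH-SY5Y cells; cpd 30 min 37 C; + DTNB/acetylthiocholine, 90 min 37 C; colorimetric thiocholine read; qHTS.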
# Chain of Acetylcholinesterase (Homo sapiens) (P22303 whole entry, looked up): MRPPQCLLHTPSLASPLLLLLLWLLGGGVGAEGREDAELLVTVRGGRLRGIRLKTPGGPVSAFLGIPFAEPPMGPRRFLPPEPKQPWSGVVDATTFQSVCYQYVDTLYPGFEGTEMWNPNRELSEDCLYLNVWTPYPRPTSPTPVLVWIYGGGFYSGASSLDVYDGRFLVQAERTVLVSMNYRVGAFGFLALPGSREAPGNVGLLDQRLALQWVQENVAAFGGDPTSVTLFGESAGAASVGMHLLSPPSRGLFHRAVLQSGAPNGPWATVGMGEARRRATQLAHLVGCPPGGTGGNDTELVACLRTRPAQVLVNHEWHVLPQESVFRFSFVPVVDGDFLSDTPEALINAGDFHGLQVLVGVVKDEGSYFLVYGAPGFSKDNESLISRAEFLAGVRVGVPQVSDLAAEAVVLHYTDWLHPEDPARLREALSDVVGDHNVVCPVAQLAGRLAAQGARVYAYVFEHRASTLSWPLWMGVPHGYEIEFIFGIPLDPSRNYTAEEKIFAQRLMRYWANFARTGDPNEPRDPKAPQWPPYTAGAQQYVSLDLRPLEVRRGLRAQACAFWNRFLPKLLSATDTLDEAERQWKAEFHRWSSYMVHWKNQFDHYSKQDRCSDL
Structure (SMILES),Potency,"activity, negative = inhibition"
CCCCC(CC)COC(=O)COc1cc(Cl)c(Cl)cc1Cl (stereo not given),inactive,
COc1cccc(CCc2ccccc2OCC(CN(C)C)OC(=O)CCC(=O)O)c1 (stereo not given),inactive,
CCCCCCCCCCC=CC1CC(=O)OC1=O (stereo not given),inactive,
O=C(O)[C@@H](O)[C@H](O)[C@H](O)[C@@H](O)C(=O)O,inactive,
CN1CCN(C(c2ccccc2)c2ccccc2)CC1,inactive,
Cc1cccc(NC(=S)N(C)C)c1,inactive,
CN1CCN(C2Cc3ccccc3Sc3ccc(Cl)cc32)CC1 (stereo not given),inactive,
CC/C=C(\C)C=O,inactive,
CC(=O)NCCCS(=O)(=O)O,inactive,
Cc1cc2cc3c(C)cc(=O)oc3c(C)c2o1,inactive,
O=C(O)c1ccccc1-n1cc(C(=O)O)c(=O)c2cc(Nc3c(F)cc(F)cc3Cl)c(Cl)cc21,inactive,
CCc1cccc(CC)c1,inactive,
O=Cc1ccc(C(=O)O)cc1,inactive,
Cc1ccccc1C(=O)N1CC/C(=N\OS(=O)(=O)O)c2ccc(Cl)cc21,inactive,
CN1CC(=O)NC1=N,inactive,
Nc1ccc(Oc2ccc(Cl)cc2)cc1,inactive,
O=C(O)P(=O)(O)O,inactive,
CCN(CC)S(=O)(=O)c1ccc(C(=O)O)cc1,inactive,
NC(CSCC(=O)O)C(=O)O (stereo not given),inactive,
CC(C)N(C)C,inactive,

Structure (SMILES),Potency,"activity, negative = inhibition"
CCCCCCCCCCCCCC(=O)OCC,inactive,
CCO[Si](C)(CCCOCC1CO1)OCC (stereo not given),inactive,
CC(=O)O[C@]1(C(C)=O)CC[C@H]2[C@@H]3C=C(Cl)C4=CC(=O)CC[C@]4(C)[C@H]3CC[C@@]21C,inactive,
Cc1ncc(COP(=O)(O)O)c(C=O)c1O,inactive,
CN(C)C,inactive,
CCCCCCCCCCN,inactive,
Cc1occc(=O)c1O,inactive,
COc1cc(Cl)ccc1Cl,inactive,
Cc1cccc2cccnc12,inactive,
C=C(C)C(=O)OCCCCCCCCCCCCCCCCCC,,0.231% [at 23.6 µM]
CCOc1cccc(-n2cc(C(=O)N3CCN(c4cc(C(=O)O)c5ccccc5c4)CC3)nc2-c2ccc(C)cc2)c1,inactive,
Nc1ccc(S(=O)(=O)Nc2ccc(Cl)nn2)cc1,inactive,
CC(C)c1cccc(C(C)C)c1N,inactive,
C/C(=N\O)[C@@H](C)NCC(C)(C)CN[C@H](C)/C(C)=N/O,inactive,
CCN(CC)c1ccc2c(C)cc(=O)oc2c1,inactive,
Cc1cn([C@H]2C[C@H](N=[N+]=[N-])[C@@H](CO)O2)c(=O)[nH]c1=O,inactive,
O=C(O)c1ccc(OCCN2CCCCC2)cc1,inactive,
COc1cccc(OC)c1O,inactive,
Cn1c(N)nc2nc[nH]c2c1=O,inactive,
O=C1CCCCCCCCCCCCCCO1,inactive,
